Here are results for ten compounds from PubChem BioAssay (Tox21).

Inconclusive results are not listed. The source made the active and inactive calls. Unless noted, calls follow the shape of the dose curve; as a rule, active = well fitted curve in the direction sought with a large enough effect in the repeat runs; inconclusive = weak or mixed curves; inactive = no such curve, though single readings can be large; an effect the other way counts as inactive or inconclusive.

Assay [1] in a line: qHTS assay to identify small molecule antagonists of the glucocorticoid receptor (GR) signaling pathway - cell viability counter screen (AID 720693; also: nearly all actives have a fitted effect of over 55% in size). (Quantitative high-throughput screening tests each substance at several concentrations.)
Assay [2] can be described thus: qHTS assay for identifying genotoxic compounds that show differential cytotoxicity against isogenic chicken DT40 cell lines with known DNA damage response pathways - wild type cell line (AID 743012). Also: nearly all actives have a fitted effect of over 60% in size. Also: potency is read from the fitted curve at half-maximal effect. In short, it runs like this: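 Cells (DT40 wild type, 300/well) are treated with DMSO-dissolved compounds after a ~0.5 h pre-incubation and kept 40 h at 37 C/5% CO2. Viability is then measured by CellTiter-Glo luminescence following 30 min at room temperature.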

A short description of assay [3]: qHTS assay for identifying genotoxic compounds that show differential cytotoxicity against isogenic chicken DT40 cell lines with known DNA damage response pathways - Rev3 mutant cell line (AID 743014). Also: nearly all actives have a fitted effect of over 55% in size. Also: potency is read from the fitted curve at half-maximal effect.
Assay [4] in a line: qHTS assay to identify small molecule antagonists of the androgen receptor (AR) signaling pathway - cell viability counter screen (AID 743033; also: nearly all actives have a fitted effect of over 45% in size).
The nature of assay [5]: qHTS assay to identify small molecule antagonists of the androgen receptor (AR) signaling pathway using the MDA cell line - cell viability counter screen (AID 743041; also: nearly all actives have a fitted effect of over 45% in size). In short, it runs like this:
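Same-well cytotoxicity was assessed by CellTiter-Fluor in MDA-kb2 AR-luc cells after 16 h of compound treatment under R1881 agonism.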

Assay [6] can be described thus: qHTS assay to identify small molecule antagonists of the thyroid receptor (TR) signaling pathway - cell viability counter screen (AID 743064). Also: nearly all actives have a fitted effect of over 50% in size. Also: potency is read from the fitted curve at half-maximal effect. In short, it runs like this: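 Plate GH3.TRE-Luc cells; incubate 4 h at 37 °C; add compound, then T3 to 1 nM final; incubate 23.5 h; add CellTiter-Fluor; incubate 30 min at 37 °C, 5% CO2; read fluorescence.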
Assay [7] can be described thus: qHTS assay to identify small molecule antagonists of the thyroid receptor (TR) signaling pathway (AID 743065). Also: nearly all actives have a fitted effect of over 55% in size. Also: potency is read from the fitted curve at half-maximal effect. In short, it runs like this: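 GH3.TRE-Luc rat pituitary cells (two TREs driving luciferase) were dosed with compound, then stimulated with 1 nM T3 (final) for 23.5 h at 37 C. ONE-Glo luminescence was the read-out, with CellTiter-Fluor fluorescence as the cytotoxicity counter-screen.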

For assay [8], the system named is thyroid hormone receptor (rat, GH3 cells). Kind of assay: qHTS assay to identify small molecule agonists of the thyroid receptor (TR) signaling pathway (AID 743066; calls by dose curve).
Assay [9] in a line: qHTS assay to identify small molecule antagonists of the estrogen receptor alpha (ER-alpha) signaling pathway - cell viability counter screen (AID 743074; calls by dose curve;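 also: HEK293 cells carrying ER-alpha-UAS-bla reporter stimulated with 17beta-estradiol; nearly all actives have a fitted effect of over 45% in size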).
Assay [10] addresses Estrogen receptor (Homo sapiens) (UniProt P03372). Kind of assay: qHTS assay to identify small molecule agonists of the estrogen receptor alpha (ER-alpha) signaling pathway (AID 743075; calls by dose curve;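 also: HEK293 GripTite cells with ER-alpha and UAS-driven beta-lactamase reporter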).
A short description of assay [11]: qHTS assay to identify small molecule antagonists of the estrogen receptor alpha (ER-alpha) signaling pathway using the BG1 cell line - cell viability counter screen (AID 743081).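 Also: compound given together with 17beta-estradiol as the ER stimulus; series mostly up to about 70 µM; nearly all actives have a fitted effect of over 45% in size.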
The next assay addresses Aromatase (Homo sapiens) (UniProt P11511). Nature of the assay: qHTS assay to identify aromatase inhibitors (AID 743083). Also: series mostly up to about 70 µM; nearly all actives have a fitted effect of over 55% in size.
Assay [12] has as its target Estrogen receptor (Homo sapiens) (UniProt P03372). Nature of the assay: qHTS assay to identify small molecule antagonists of the estrogen receptor alpha (ER-alpha) signaling pathway (AID 743069; active = well fitted curve in the direction sought with a large enough effect in the signal ratio in the repeat runs, not every such curve was filed as active; the % refers to the signal ratio). In short, it runs like this: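 Reporter cells (ER-alpha-bla, HEK293 background) are conditioned overnight in stripped-serum medium (2% charcoal-stripped FBS). Compound and 17beta-estradiol exposure runs 18 hr at 37C, 5% CO2.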

The target is the same in assay [13]. Nature of the assay: qHTS assay to identify small molecule agonists of the estrogen receptor alpha (ER-alpha) signaling pathway using the BG1 cell line (AID 743079). Also: nearly all actives have a fitted effect of over 20% in size.
The nature of assay [14]: qHTS assay to identify small molecule antagonists of the estrogen receptor alpha (ER-alpha) signaling pathway using the BG1 cell line (AID 743080; calls by dose curve;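 also: BG1 cells stimulated with 17beta-estradiol alongside compound; series mostly up to about 70 µM; nearly all actives have a fitted effect of over 25% in size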). In short, it runs like this: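 BG1-Luc-4E2 cells (endogenous full-length ER-alpha, stable 4×ERE-luciferase) were starved 5 days in phenol-red-free medium with 10% charcoal-stripped FBS, plated 24 h, then given compound plus 17beta-estradiol for 21.5 h at 37 C; ONE-Glo luminescence read after 30 min.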

Assay [15] can be described thus: qHTS assay for identifying genotoxic compounds that show differential cytotoxicity against isogenic chicken DT40 cell lines with known DNA damage response pathways - Rad54/Ku70 mutant cell line (AID 743015). Also: nearly all actives have a fitted effect of over 60% in size.
In assay [16] the target is Androgen receptor (Homo sapiens) (UniProt P10275). Kind of assay: qHTS assay to identify small molecule antagonists of the androgen receptor (AR) signaling pathway (AID 743035; active = well fitted inhibition curve with a large enough effect in the signal ratio in the repeat runs, not every such curve was filed as active; the % refers to the signal ratio). In short, it runs like this: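 Antagonism is scored as loss of R1881-driven beta-lactamase reporter expression in HEK293 cells carrying the reporter under a UAS element, after 16 h co-treatment at 37C and a 2 h room-temperature FRET substrate read.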

The target is the same in assay [17]. Nature of the assay: qHTS assay to identify small molecule agonists of the androgen receptor (AR) signaling pathway using the MDA cell line (AID 743040; also: nearly all actives have a fitted effect of over 20% in size). In short, it runs like this:
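Human breast carcinoma MDA-kb2 reporter cells (MMTV-luc, AR/GR elements) were treated for 16 h at 37C in 0% CO2 following a 5 h settling period. Signal was quantified by ONE-Glo luminescence.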

Assay [18] has the same target. Kind of assay: qHTS assay to identify small molecule antagonists of the androgen receptor (AR) signaling pathway using the MDA cell line (AID 743042; also: nearly all actives have a fitted effect of over 55% in size). In short, it runs like this: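 MDA-kb2 breast carcinoma cells carrying MMTV-luciferase (AR/GR responsive) were co-treated with compounds and the agonist R1881 for 16 h at 37C. Inhibition read as ONE-Glo luminescence; CellTiter-Fluor fluorescence measured in parallel for cytotoxicity.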

Estrogen receptor (Homo sapiens), sequence (P03372 whole entry, looked up): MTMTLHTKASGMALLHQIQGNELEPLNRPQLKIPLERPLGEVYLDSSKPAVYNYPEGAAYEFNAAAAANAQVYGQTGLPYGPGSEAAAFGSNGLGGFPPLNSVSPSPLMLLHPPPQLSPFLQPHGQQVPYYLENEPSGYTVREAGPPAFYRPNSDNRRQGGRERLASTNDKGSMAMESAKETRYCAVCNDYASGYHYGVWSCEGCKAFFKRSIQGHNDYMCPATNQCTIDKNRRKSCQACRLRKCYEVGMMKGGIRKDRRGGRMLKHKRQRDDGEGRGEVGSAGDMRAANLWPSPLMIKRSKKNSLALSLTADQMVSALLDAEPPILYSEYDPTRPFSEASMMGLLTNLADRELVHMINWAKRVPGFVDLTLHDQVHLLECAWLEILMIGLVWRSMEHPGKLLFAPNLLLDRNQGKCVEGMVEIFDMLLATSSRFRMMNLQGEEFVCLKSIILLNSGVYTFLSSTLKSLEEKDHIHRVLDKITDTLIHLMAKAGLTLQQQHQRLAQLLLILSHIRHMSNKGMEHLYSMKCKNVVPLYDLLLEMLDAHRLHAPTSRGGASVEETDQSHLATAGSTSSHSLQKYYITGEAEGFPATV
Aromatase (Homo sapiens), sequence (P11511 whole entry, looked up): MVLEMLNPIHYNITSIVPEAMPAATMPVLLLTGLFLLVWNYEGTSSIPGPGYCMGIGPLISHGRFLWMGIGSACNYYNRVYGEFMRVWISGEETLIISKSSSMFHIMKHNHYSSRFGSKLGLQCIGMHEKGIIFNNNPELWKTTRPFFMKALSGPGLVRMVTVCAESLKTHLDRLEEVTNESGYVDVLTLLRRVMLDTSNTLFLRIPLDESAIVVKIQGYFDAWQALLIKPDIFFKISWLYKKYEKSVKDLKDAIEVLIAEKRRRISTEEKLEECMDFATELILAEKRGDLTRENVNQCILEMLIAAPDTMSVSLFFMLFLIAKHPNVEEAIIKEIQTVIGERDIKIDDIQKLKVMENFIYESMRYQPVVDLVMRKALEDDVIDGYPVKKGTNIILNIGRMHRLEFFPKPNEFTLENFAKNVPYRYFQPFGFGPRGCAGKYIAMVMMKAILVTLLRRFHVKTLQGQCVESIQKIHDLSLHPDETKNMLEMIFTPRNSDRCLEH
Androgen receptor (Homo sapiens), sequence (P10275 whole entry, looked up): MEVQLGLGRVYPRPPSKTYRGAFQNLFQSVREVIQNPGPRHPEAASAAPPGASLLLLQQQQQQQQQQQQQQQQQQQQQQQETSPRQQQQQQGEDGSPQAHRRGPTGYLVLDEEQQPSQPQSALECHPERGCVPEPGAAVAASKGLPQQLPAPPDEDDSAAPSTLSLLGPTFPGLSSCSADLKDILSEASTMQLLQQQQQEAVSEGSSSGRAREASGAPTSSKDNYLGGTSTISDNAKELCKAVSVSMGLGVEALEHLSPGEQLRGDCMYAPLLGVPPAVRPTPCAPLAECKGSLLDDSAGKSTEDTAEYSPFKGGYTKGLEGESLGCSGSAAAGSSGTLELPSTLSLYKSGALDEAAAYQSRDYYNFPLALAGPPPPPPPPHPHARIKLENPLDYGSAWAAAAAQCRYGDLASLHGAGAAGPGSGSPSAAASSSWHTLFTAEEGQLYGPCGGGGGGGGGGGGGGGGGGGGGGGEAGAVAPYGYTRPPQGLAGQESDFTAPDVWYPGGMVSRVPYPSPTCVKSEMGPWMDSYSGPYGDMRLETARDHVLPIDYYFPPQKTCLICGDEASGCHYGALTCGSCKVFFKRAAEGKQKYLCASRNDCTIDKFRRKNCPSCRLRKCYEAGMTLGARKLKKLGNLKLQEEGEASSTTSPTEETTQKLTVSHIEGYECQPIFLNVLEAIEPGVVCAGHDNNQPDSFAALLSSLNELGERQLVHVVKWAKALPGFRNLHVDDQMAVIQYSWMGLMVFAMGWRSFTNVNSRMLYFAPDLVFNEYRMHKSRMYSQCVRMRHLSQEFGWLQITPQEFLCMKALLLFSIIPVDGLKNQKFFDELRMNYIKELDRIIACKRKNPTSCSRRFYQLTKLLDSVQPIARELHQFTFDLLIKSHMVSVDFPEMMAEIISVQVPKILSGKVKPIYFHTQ

Take `CC(=O)[C@@]1(O)CC[C@H]2[C@@H]3C[C@H](C)C4=CC(=O)CC[C@]4(C)[C@H]3CC[C@@]21C`: the Potency entry in [1], in assay [4], in [5], in assay [6], in assay [8] and in assay [10] was “inactive” throughout. The Potency result (in assay [11]; in the assay with Aromatase (Homo sapiens)) was “inactive” each time. The figures for the Potency in assay [2], in assay [3] and in [7] were 16.8 µM (active), 11.9 µM (active) and 11.9 µM (active), respectively. In assay [9], the result was inactive.

With `COCCO`, the Potency entry in assay [1], in assay [2], in assay [3], in assay [4], in assay [5] and in assay [6] was “inactive” throughout. Moreover, the Potency result (in assay [12]; in assay [10]; in assay [13]; in assay [14]; in [11]; in the assay with Aromatase (Homo sapiens)) was “inactive” in each case. Besides, in [9], the compound was called inactive.

Consider `Cc1occc1S`, for which the Potency result in assay [1], in assay [4], in [5], in assay [6], in [12] and in assay [10] was “inactive” each time. Moreover, the Potency result (in [13]; in assay [11]; with Aromatase (Homo sapiens)) was “inactive” each time. For the same compound, the Potency was 54.5 µM (active) in [2] and 61.1 µM (active) in assay [3]. In addition, the call in [9] was inactive.

For the compound `Oc1ccc(C(O)CNCCCCCCNCC(O)c2ccc(O)c(O)c2)cc1O` (stereo not drawn), the Potency entry (in assay [1]; in assay [4]; in assay [8]; with Aromatase (Homo sapiens)) was “inactive” each time. Further, the Potency in assay [2] is 26.6 µM (active); in [3], 29.8 µM (active); in assay [6], 15 µM (active); in assay [7], 29.8 µM (active). The call in assay [9] was inactive.

On to `CCCCCCCCCC=O`, for which the Potency result in assay [1], in [2], in assay [3], in assay [4], in assay [5] and in assay [6] was “inactive” each time. For the same compound, the Potency entry (in assay [7]; in assay [8]; in assay [10]; in assay [14]; in [11]; with Aromatase (Homo sapiens)) was “inactive” each time. Further, the compound was called inactive in assay [9].

Consider `NCCCOCCOCCOCCCN`, for which the Potency entry in assay [1], in assay [4], in [6], in [7], in assay [8] and in assay [12] was “inactive” in each case. The Potency result (in assay [10]; in assay [13]; in assay [11]; with Aromatase (Homo sapiens)) was “inactive” each time. Moreover, the Potency in assay [2] was 5.45 µM (active); in assay [3], 10.9 µM (active). In addition, the compound was called inactive in assay [9].

With `CCOc1cc(OCC)c(C(=O)CCC(=O)O)cc1OCC`, the Potency entry in assay [1], in assay [2], in assay [15], in [4], in assay [5] and in assay [6] was “inactive” each time. For the same compound, the Potency entry in assay [7], in [8], in assay [10], in assay [13], in assay [14] and in [11] was “inactive” in each case. In addition, in the assay with Aromatase (Homo sapiens), the Potency result was “inactive”. The result in assay [9] was inactive.

For the compound `CC(C(=O)O)c1ccc(C(=O)c2ccccc2)s1` (stereo not drawn), the Potency entry in [1], in assay [2], in assay [3], in [16], in assay [17] and in [5] was “inactive” each time. The Potency entry in assay [18], in assay [6], in assay [7], in [12], in [10] and in [11] was “inactive” in each case. In addition, the Potency entry in the assay with Aromatase (Homo sapiens) is “inactive”. Besides, the call in assay [9] was inactive.

Turning to `Cn1sccc1=O`, the Potency entry in assay [1], in assay [5], in assay [12], in assay [10], in assay [14] and in [11] was “inactive” throughout. Further, in the assay with Aromatase (Homo sapiens), the Potency entry is “inactive”. Besides, the Potency in assay [2] was 2.43 µM (active); in [3], 3.06 µM (active); in assay [6] it was 30.6 µM (active); in [7] it was 30.6 µM (active). Moreover, in assay [9], the compound was classed as inactive.

With `CCN(CCO)CCCC(C)Nc1ccnc2cc(Cl)ccc12` (stereo not drawn), the Potency entry in [1], in assay [4], in assay [5], in assay [6], in assay [7] and in assay [8] was “inactive” in each case. For the same compound, the Potency result (in [11]; with Aromatase (Homo sapiens)) was “inactive” throughout. Also, the figures for the Potency in [2] and in [3] were 29.8 µM (active) and 23.7 µM (active), respectively. The call in [9] was inactive.
